Assay results: PubChem BioAssay (NCATS)
Calls of active or inactive are those of the source. Calls come from the whole dose curve; as a rule, active = well fitted activation curve with a large enough effect; inconclusive = small, poorly fitted or top-dose-only effect; inactive = no such curve, though single readings can be large or run the other way.

Each compound was assayed against Cytochrome P450 3A4 (Homo sapiens) (UniProt P08684) (assay: qHTS Assay for Activators of Cytochrome P450 3A4 (AID 885; note: nearly all actives have a fitted effect of over 65% in size)). Conditions: recombinant CYP3A4, Luciferin-PPXE luminescence, 60 min; series mostly up to 57.1 µM.
Protocol: NIH Molecular Libraries Screening Centers Network [MLSCN]
NIH Chemical Genomics Center [NCGC]
The P450 gene superfamily is involved in the metabolism and clearance of xenobiotics. This assay used human CYP3A4 to measure the dealkylation of luciferin-6' phenylpiperazinylyl (Luciferin-PPXE; […]) to luciferin. The luciferin is then measured by luminescence after the addition of a luciferase detection reagent. Luciferin-PPXE concentration in the assay was equal to its KM for CYP3A4. Inhibitors and some substrates limit the production of luciferin, and decrease measured luminescence; activators increase the production of luciferin and luminescence.
NCGC Assay Protocol Summary:
Two uL of enzyme and substrate mix (final concentrations: 20nM CYP3A4, 25uM Luciferin-PPXE, 200mM KPO4) were dispensed into a white, solid bottom 1536-well microtiter plate. 23nL of compound was transferred by a pin tool. The plate was incubated at RT for 10 min. Two uL of an NADPH regeneration solution (Promega supplied reagent) was dispensed and the reaction was allowed to continue for 60 min at RT. Then the reaction was stopped by reconstituted luciferin detection buffer. After another 20 min of incubation the plate was read on the ViewLux (Perkin Elmer) at 60 sec exposure and 2x2 binning. This protocol was carried out with Promega-Glo reagents and further information can be found at http://www.promega.com/tbs/tb325/tb325.pdf. Data were normalized to the to AC100 inhibition (57 uM ketoconazole).
Keywords: P450, CYP2D6, Luciferase, MLSMR, MLSCN, NIH Roadmap, qHTS, NCGC

Sequence of Cytochrome P450 3A4 (Homo sapiens) (P08684 whole entry, looked up): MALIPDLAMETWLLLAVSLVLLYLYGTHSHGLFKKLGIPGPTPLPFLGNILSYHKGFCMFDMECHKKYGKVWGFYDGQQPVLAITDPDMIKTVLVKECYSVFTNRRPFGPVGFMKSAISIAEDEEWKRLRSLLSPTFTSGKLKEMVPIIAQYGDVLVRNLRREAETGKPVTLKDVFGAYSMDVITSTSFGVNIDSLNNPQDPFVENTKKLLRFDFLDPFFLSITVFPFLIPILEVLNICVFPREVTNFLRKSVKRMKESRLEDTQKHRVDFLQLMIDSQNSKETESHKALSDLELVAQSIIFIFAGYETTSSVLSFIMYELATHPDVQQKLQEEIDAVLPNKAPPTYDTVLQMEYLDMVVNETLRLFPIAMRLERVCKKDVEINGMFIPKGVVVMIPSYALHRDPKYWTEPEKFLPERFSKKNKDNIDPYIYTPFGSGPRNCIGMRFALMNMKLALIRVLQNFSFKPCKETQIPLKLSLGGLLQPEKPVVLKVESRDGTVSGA

Potency, inactive:
CC1(C)CC[C@]2(C(=O)O)CC[C@@]3(C)C(=CCC4[C@@]5(C)CCC(O)[C@@](C)(CO)C5CC[C@@]43C)C2C1 (stereo not given in full)
COc1ccc(-c2coc3cc(O)ccc3c2=O)c(OC)c1
C=C1C2CC[C@@]3(C)C(c4ccoc4)OC(=O)C[C@@]13OC1CC(=O)C(C)(C)C(CC(=O)OC)[C@]12C (stereo not given in full)
COc1ccc(C2CC(=O)c3c(O)cc(O)cc3O2)cc1O (stereo not given)
CCCCCc1c2c(cc(O)c1C(=O)O)OC(=O)c1c(cc(OC)cc1C(=O)CCCC)O2
Cc1cc(O)c(C=O)c2c1C(=O)Oc1c(COC(=O)/C=C/C(=O)O)c(O)c(C(=O)O)c(C)c1O2
COc1ccc(CNc2ncncc2-c2ccccc2CN(C)C)c(OC)c1
COc1ccc(-c2oc3cc(O[C@@H]4OC(CO)C(O)C(O)C4O)c(OC)c(O)c3c(=O)c2OC)cc1O (stereo not given in full)
COc1c2ccoc2nc2c(OC)c(OCC(O)C(C)(C)O)ccc12 (stereo not given)
C=C1C2=CC(=O)OC(c3ccoc3)[C@]2(C)CCC1[C@]1(C)C=CC(=O)C(C)(C)C1CC(=O)OC (stereo not given in full)
CC[C@@H]1OC(=O)[C@H](C)[C@H](O[C@@H]2C[C@](C)(OC)[C@H](O)[C@H](C)O2)[C@H](C)[C@H](O[C@@H]2O[C@@H](C)C[C@@H](N(C)C)[C@@H]2O)[C@](C)(O)C[C@H](C)C(=NOCOCCOC)[C@H](C)[C@H](O)[C@]1(C)O
Cc1cc(=O)oc2c(O)c(O)ccc12
COc1cc(-c2cc(=O)c3c(O)c(OC)c(OC)c(OC)c3o2)cc(OC)c1OC
COc1cccc(O)c1O
C#C[C@]1(O)CCC2C3CCC4=Cc5oncc5C[C@@]4(C)C3CC[C@@]21C (stereo not given in full)
CC(=O)OCC(=O)[C@]1(O)C(C)CC2C3CCC4=CC(=O)C=C[C@@]4(C)[C@]3(F)C(O)C[C@@]21C (stereo not given in full)
CC(=O)OC1CC(OC(C)=O)[C@]2(C)C(CC(OC(C)=O)[C@]3(C)C2CC[C@@]2(C)C(c4ccoc4)OC(=O)C4O[C@]432)C1(C)C (stereo not given in full)
Oc1ccc(C2Oc3cc(O)cc(O)c3CC2O)cc1 (stereo not given)
COc1ccc(CC(=O)c2ccc(O)cc2O)cc1
COC(=O)CC1C(C)(C)C(=O)C2CC3=C(CC[C@]4(C)C3=CC(=O)OC4c3ccoc3)[C@@]1(C)C2=O (stereo not given in full)
CC1CC[C@@]23CCC4(C)[C@@]5(C)CCC6C(C)(C)C(O)CC[C@@]6(C)C5C=C[C@@]4(OC2=O)C3C1C (stereo not given in full)
COc1ccc(-c2cc(=O)c3c(O)c(OC)c(OC)c(OC)c3o2)cc1OC
CC(=O)OC1CC2C(C)(C)C(=O)C=C[C@]2(C)C2CC[C@@]3(C)C(c4ccoc4)OC(=O)C4O[C@@]43[C@]12C (stereo not given in full)
CC(=O)OC1CC2C(C)(C)C(O)CC(O)[C@@]2(C)C2CC[C@@]3(C)C(=CC(=O)OC3c3ccoc3)[C@]12C (stereo not given in full)
C=C1CC[C@@H]2O[C@@]2(C)CC[C@H]2[C@H]1CC2(C)C
CC(=O)OCC1=C(C(=O)O)N2C(=O)C(NC(=O)Cc3cccs3)C2SC1 (stereo not given)
COc1ccc(/C=C/C(=O)c2ccc(O)cc2O)cc1
COc1ccc(C(=O)c2ccc(O)cc2)c(O)c1O
CC(=O)OC1CC2C(C)(C)C(=O)CC[C@]2(C)C2CC[C@@]3(C)C(c4ccoc4)OC(=O)C4OC43[C@]12C (stereo not given in full)
CC1(C)CC2/C(CO)=C/C=C/[C@](C)(O)CC[C@]21O (stereo not given in full)
C=C1CCC2C(CC2(C)C)C(=C)CC/C1=N/O (stereo not given)
CC(=O)OC1CC2C(C)(C)C(O)CCC2(C)C2CC[C@]3(C)C(=CC(=O)OC3c3ccoc3)C12C (stereo not given in full)
C#CCCCCCCCCCCCC(O)CC(O)CO (stereo not given)
O=C1CC(c2ccc(O)c(O)c2)Oc2cc(O)cc(O)c21 (stereo not given)
COC(=O)CC1C(C)(C)C(O)C2CC3=C4CC(O)OC(c5ccoc5)[C@]4(C)CCC3[C@@]1(C)C2=O (stereo not given in full)
CC(C)c1ccc2c(c1)CCC1C(C)(C(N)=O)CCCC21C (stereo not given)
O=c1c(O)cccc2cc(O)c(O)c(O)c12
C=CCCCCCCCCCCCC(O)CC(O)COC(C)=O (stereo not given)
O=c1c(O)c(-c2ccccc2)oc2ccccc12
CCCCCC(=O)Cc1cc(O)cc(O)c1C(=O)Oc1cc(CC(=O)CCCCC)c(C(=O)O)c(OC)c1
